Measured values reported in PubChem BioAssay AID449762 (Southern Research Specialized Biocontainment Screening …, 2010).
Screen size: about 330,000 compounds; about 1,900 (0.58%) were called active. Another 4% or so got no clear call; they are omitted. Only a sample is shown. Entries with a potency or affinity are not part of this list. A number with no mark means an inactive call. Cut-off read from the data, not from the text of the source: inconclusive = inhibition above about 70% without an active follow-up result; inactive = below that.

assay: M. tuberculosis growth inhibition, HTS (AID 449762);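 note: bacterial growth assessed after seven days of incubation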; conditions: M. tuberculosis H37Rv growth inhibition, 7H9 media; at 25 µM; hits give high values

SMILES | inhibition [%]
COc1cc(/C=C/C(=O)OCC(=O)NCCc2ccccc2)ccc1OC(F)F | -11.9
N#C/C(=C/c1ccc(Sc2nc3ccccc3[nH]2)o1)c1cccc(F)c1 | 3
N#C/C(=C\c1ccc(Sc2nc3ccccc3[nH]2)o1)c1ccccc1 | -1.33
CCOC(=O)Cn1nc(C)n(-c2ccccc2)c1=O | -8.51
CN(C)c1ncnc2c1ncn2C1OC(CO)C(O)C1O (configuration not stated) | -4.17
C[C@H](Cc1ccccc1)Nc1ncnc2c1ncn2[C@@H]1O[C@H](CO)[C@@H](O)[C@H]1O | -4.76
CCOc1ccccc1-n1nnnc1SCC(=O)OC | 3.09
Cc1cc(C)n2c(Br)c(CN3CCCC(C)C3)nc2n1 (configuration not stated) | -0.64
Clc1ccc(CN2C3=NCCN3c3ccccc32)cc1Cl | -11.7
CCOc1cccc(-c2c(C(=O)N/N=C/c3sccc3C)nnn2-c2nonc2N)c1 | 3.18
O=C(CSc1nc2ncccc2[nH]1)Nc1ccc2c(c1)OCO2 | -7.9
CCc1ccc(NC(=O)CSc2nc3ncc(Br)cc3[nH]2)cc1 | 49.8
N#Cc1ccccc1OCc1cccc(S(=O)(=O)N2CCOCC2)c1 | -6.86
OCCN(CC#CC(O)(c1ccccc1)C1CCCC1)CCO (configuration not stated) | 3.68
Cn1c(CCn2ccccc2=O)nc2cc(NC(=O)COc3ccccc3)ccc21 | 0.17
CCCC(=O)N1CCCC(c2nc(-c3cccc(OC)c3)no2)C1 (configuration not stated) | -8.11
COc1ccc(N2CCN(C(=O)c3ccc(Oc4ccc(C(F)(F)F)cn4)cc3)CC2)cc1 | 10.5
O=C(c1ccc(Oc2ccc(C(F)(F)F)cn2)cc1)N1CCN(c2ccccc2)CC1 | 46.7
Cc1ccc(S(=O)(=O)N2CCCCC2)cc1NC(=O)COC(=O)c1ccccc1F | -3.82
CCOc1ccc(NC(=O)CN(C)C(=O)c2c(-c3ccccc3Cl)noc2C)cc1OCC | 1.46
COc1ccccc1-n1cnnc1SCC(=O)Nc1cc(C)on1 | -1.02
COC(=O)c1c(C(=O)OC)c2n(c1C)CCC2 | -2.13
Cc1cc(C)c2ccc(N)nc2c1O | -11.8
Cc1cc(C)c2ccc(C(=O)O)nc2c1O | -5.39
CCOc1ccc2[nH]cc(C(=O)N3CCN(CC)CC3)c(=O)c2c1 | 5.18
Cc1cccc(-c2noc(CCC(=O)Nc3ccc(C(N)=O)cc3)n2)c1 | 4.71
COc1ccc(-c2noc(CCCC(=O)Nc3ccc(C(N)=O)cc3)n2)cc1 | -3.01
